Experimental findings from PubChem BioAssay AID672 (University of Pittsburgh Molecular Library Screening Center, 2007) are described below.

The list shows a part of the results. A number with no mark means an inactive call. No rule for the calls is given here.

The assay in a line: H2O2 generation by compounds in DTT – biochemical, probe assessment, artefact control, dose response (AID 672). The settings on record: Redox cycling H2O2 generation, phenol red/HRP.

Turning to `CCc1ccc(NC(=O)CSc2nc3ccccc3c(=O)n2CCN2CCOCC2)cc1`, the EC50 is above 50 µM.
